{"source": "PubChem BioAssay (NCATS)", "note": "Records with an inconclusive call do not appear. Where a call stands in place of a potency, no number is given. Calls of active or inactive are those of the source. Calls come from the whole dose curve; as a rule, active = well fitted curve in the direction sought with a large enough effect; inconclusive = small, poorly fitted or top-dose-only effect, or another doubt; inactive = no such curve, though single readings can be large; an effect the other way counts as inactive or inconclusive. Potency is the fitted concentration of half-maximal effect.", "data": [{"assay": "Quantitative highthroughput screen to assess conditional lethalithy of NOMO1 cells grown in RPMI1640 with untreated serum (RPMI+s) (AID 1963876); note: nearly all actives have a fitted effect of over 35% in size", "conditions": "NOMO1 AML cells in RPMI+serum, CellTiter-Glo viability, 48 h; series mostly up to 45.8 µM", "in_short": "(§1)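 Each medium arm—HPLM with 10% dialyzed FBS, or RPMI1640 with 5 mM glucose and 10% untreated or dialyzed FBS—was screened against an 11-point, 3-fold compound titration for 48 h at 37 °C, with CellTiter-Glo luminescence as endpoint.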", "values": [{"smiles": "Nc1ccn(C2CO[C@H](CO)O2)c(=O)n1", "note": "(some centres undefined)", "Potency": "inactive"}, {"smiles": "CC1(C)NC(=O)N(c2ccc([N+](=O)[O-])c(C(F)(F)F)c2)C1=O", "Potency": "inactive"}, {"smiles": "C[C@@H]1CCO[C@H]2Cn3cc(C(=O)NCc4ccc(F)cc4F)c(=O)c(O)c3C(=O)N12", "Potency": "inactive"}, {"smiles": "CCCCc1nc2cc(C=CC(=O)NO)ccc2n1CCN(CC)CC", "Potency": "4.18 µM (active)"}, {"smiles": "COc1ccc([C@@H]2CC(=O)c3c(O)cc(O[C@@H]4O[C@H](CO[C@@H]5O[C@@H](C)[C@H](O)[C@@H](O)[C@@H]5O)[C@@H](O)[C@H](O)[C@@H]4O)cc3O2)cc1O", "Potency": "inactive"}, {"smiles": "CCNC(=O)Nc1ccc(Oc2ncnc(N)c2C=NOC)cc1Cl", "Potency": "inactive"}, {"smiles": "NNc1nncc2ccccc12", "Potency": "inactive"}, {"smiles": "CSc1cccc(Nc2ncc3cc(-c4c(Cl)cccc4Cl)c(=O)n(C)c3n2)c1", "Potency": "inactive"}]}, {"assay": "Quantitative highthroughput screen to assess conditional lethalithy of NOMO1 cells grown in RPMI1640 with dialyzed fetal bovine serum (RPMI+ds) (AID 1963877)", "conditions": "NOMO1 in RPMI+dialyzed FBS viability, ATP luminescence, 48 h; series mostly up to 45.8 µM", "in_short": "as §1", "values": [{"smiles": "Nc1ccn(C2CO[C@H](CO)O2)c(=O)n1", "note": "(some centres undefined)", "Potency": "inactive"}, {"smiles": "CC1(C)NC(=O)N(c2ccc([N+](=O)[O-])c(C(F)(F)F)c2)C1=O", "Potency": "inactive"}, {"smiles": "C[C@@H]1CCO[C@H]2Cn3cc(C(=O)NCc4ccc(F)cc4F)c(=O)c(O)c3C(=O)N12", "Potency": "inactive"}, {"smiles": "CCCCc1nc2cc(C=CC(=O)NO)ccc2n1CCN(CC)CC", "Potency": "6.62 µM (active)"}, {"smiles": "COc1ccc([C@@H]2CC(=O)c3c(O)cc(O[C@@H]4O[C@H](CO[C@@H]5O[C@@H](C)[C@H](O)[C@@H](O)[C@@H]5O)[C@@H](O)[C@H](O)[C@@H]4O)cc3O2)cc1O", "Potency": "inactive"}, {"smiles": "CCNC(=O)Nc1ccc(Oc2ncnc(N)c2C=NOC)cc1Cl", "Potency": "inactive"}, {"smiles": "NNc1nncc2ccccc12", "Potency": "inactive"}, {"smiles": "CSc1cccc(Nc2ncc3cc(-c4c(Cl)cccc4Cl)c(=O)n(C)c3n2)c1", "Potency": "inactive"}]}, {"assay": "Quantitative highthroughput screen to assess conditional lethalithy of NOMO1 cells grown in Human Plasma-Like Medium with dialyzed fetal bovine serum (HPLM+ds) (AID 1963878)", "conditions": "NOMO1 AML cells in HPLM+ds, CellTiter-Glo viability, 48 h; series mostly up to 45.8 µM", "in_short": "as §1", "values": [{"smiles": "Nc1ccn(C2CO[C@H](CO)O2)c(=O)n1", "note": "(some centres undefined)", "Potency": "inactive"}, {"smiles": "CC1(C)NC(=O)N(c2ccc([N+](=O)[O-])c(C(F)(F)F)c2)C1=O", "Potency": "inactive"}, {"smiles": "C[C@@H]1CCO[C@H]2Cn3cc(C(=O)NCc4ccc(F)cc4F)c(=O)c(O)c3C(=O)N12", "Potency": "inactive"}, {"smiles": "CCCCc1nc2cc(C=CC(=O)NO)ccc2n1CCN(CC)CC", "Potency": "4.69 µM (active)"}, {"smiles": "COc1ccc([C@@H]2CC(=O)c3c(O)cc(O[C@@H]4O[C@H](CO[C@@H]5O[C@@H](C)[C@H](O)[C@@H](O)[C@@H]5O)[C@@H](O)[C@H](O)[C@@H]4O)cc3O2)cc1O", "Potency": "inactive"}, {"smiles": "CCNC(=O)Nc1ccc(Oc2ncnc(N)c2C=NOC)cc1Cl", "Potency": "inactive"}, {"smiles": "NNc1nncc2ccccc12", "Potency": "inactive"}, {"smiles": "CSc1cccc(Nc2ncc3cc(-c4c(Cl)cccc4Cl)c(=O)n(C)c3n2)c1", "Potency": "inactive"}]}]}
